Experimental data reported in PubChem BioAssay AID1159580 (chemical genetic matrix, 2015).
Several values for one entry are separate records, joined by “and”; a condition that tells them apart may be missing. Identical values can stand only once. The campaign covered roughly 5,500 compounds. About 2,000 (36%) were called active. Another 18% or so got no clear call; they are omitted. No stated cut-off is given here; in the data, active means normalized growth mostly below about 0.91 (no sharp cut-off); inconclusive means no clear call, values can overlap the other calls; inactive means mostly above about 0.92. The list shows a part of the results.

Experiment: chemical genetic growth profiling, strain panel (AID 1159580);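 further: tested at 20 µM; growth read once vehicle control cultures reached saturation at 30 °C; 1 = growth at the plate median or of vehicle wells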
Conditions: S. cerevisiae deletion strains, growth OD

Measured: normalized growth

CSc1nc(NC(C)C)nc(NC(C)C)n1
inactive: locus YAL013W, strain DEP1, stronger effect = lower value 1.01 | locus YAL021C, strain ccr4, stronger effect = lower value 0.969 | locus YAL026C, strain drs2, stronger effect = lower value 0.969 | locus YAL030W, strain snc1, stronger effect = lower value 0.98 | locus YBL061C, strain skt5, stronger effect = lower value 0.968 | locus YBR009C, strain hhf1, stronger effect = lower value 0.979 | locus YBR021W, strain FUR4, stronger effect = lower value 1.04 | locus YBR023C, strain chs3, stronger effect = lower value 0.957 | locus YBR171W, strain sec66, stronger effect = lower value 0.954 | locus YBR229C, strain ROT2, stronger effect = lower value 0.999 | locus YBR231C, strain swc5, stronger effect = lower value 0.961 | locus YBR279W, strain paf1, stronger effect = lower value 0.972 | locus YCL011C, strain gbp2, stronger effect = lower value 0.966 | locus YCL016C, strain dcc1, stronger effect = lower value 0.967 | locus YCL029C, strain bik1, stronger effect = lower value 1.01 | locus YCL061C, strain MRC1, stronger effect = lower value 0.979 | locus YCL069W, strain vba3, stronger effect = lower value 0.975 | locus YCR088W, strain abp1, stronger effect = lower value 0.986 | locus YDL005C, strain med2, stronger effect = lower value 0.981 | locus YDL035C, strain GPR1, stronger effect = lower value 1.02 | locus YDL040C, strain nat1, stronger effect = lower value 0.962 | locus YDL074C, strain BRE1, stronger effect = lower value 1.01 | locus YDL101C, strain DUN1, stronger effect = lower value 1.02 | locus YDL134C, strain PPH21, stronger effect = lower value 1 | locus YDL185W, strain tfp1, stronger effect = lower value 1.03 | locus YDL192W, strain arf1, stronger effect = lower value 1.01 | locus YDR001C, strain nth1, stronger effect = lower value 0.979 | locus YDR069C, strain doa4, stronger effect = lower value 0.977 | locus YDR101C, strain arx1, stronger effect = lower value 1.01 | locus YDR137W, strain rgp1, stronger effect = lower value 0.848 | locus YDR150W, strain NUM1, stronger effect = lower value 0.994 | locus YDR159W, strain sac3, stronger effect = lower value 0.967 | locus YDR162C, strain NBP2, stronger effect = lower value 1.02 | locus YDR195W, strain ref2 0.998 | locus YDR297W, strain sur2, stronger effect = lower value 0.975 | locus YDR318W, strain mcm21, stronger effect = lower value 1.03 | locus YDR334W, strain swr1, stronger effect = lower value 0.968 | locus YDR335W, strain msn5, stronger effect = lower value 0.969 | locus YDR388W, stronger effect = lower value 1.01 | locus YDR392W, strain spt3, stronger effect = lower value 0.958 | locus YDR502C, strain sam2, stronger effect = lower value 1.01 | locus YEL003W, strain gim4, stronger effect = lower value 0.972 | locus YEL037C, strain rad23, stronger effect = lower value 0.975 | locus YEL061C, strain CIN8 (second series), stronger effect = lower value 0.961 | locus YEL061C, strain CIN8, stronger effect = lower value 1 | locus YER015W, strain faa2, stronger effect = lower value 0.973 | locus YER016W, strain bim1, stronger effect = lower value 0.966 | locus YER110C, stronger effect = lower value 1 | locus YER111C, strain swi4, stronger effect = lower value 0.977 | locus YER155C, strain BEM2 (second series), stronger effect = lower value 0.952 | locus YER155C, strain BEM2, stronger effect = lower value 1.01 | locus YER167W, strain BCK2, stronger effect = lower value 0.995 | locus YFR010W, strain ubp6, stronger effect = lower value 0.978 | locus YGL078C, strain dbp3, stronger effect = lower value 1.01 | locus YGL086W, strain mad1, stronger effect = lower value 1.01 | locus YGL167C, strain pmr1, stronger effect = lower value 0.958 | locus YGL173C, strain kem1, stronger effect = lower value 0.964 | locus YGL227W, strain vid30, stronger effect = lower value 0.956 | locus YGL240W, strain doc1, stronger effect = lower value 0.95 | locus YGL248W, strain PDE1, stronger effect = lower value 1.01 | locus YGL253W, strain hxk2, stronger effect = lower value 0.973 | locus YGR078C, strain PAC10, stronger effect = lower value 1.01 | locus YGR135W, strain pre9, stronger effect = lower value 1.01 | locus YGR229C, strain SMI1, stronger effect = lower value 1.02 | locus YGR252W, strain gcn5, stronger effect = lower value 1.14 | locus YHR013C, strain ard1, stronger effect = lower value 0.944 | locus YHR027C, strain rpn1, stronger effect = lower value 0.972 | locus YHR030C, strain SLT2, stronger effect = lower value 1.02 and 1.03 | locus YHR079C, strain IRE1 (second series), stronger effect = lower value 1.01 | locus YHR079C, strain IRE1, stronger effect = lower value 1.03 | locus YHR094C, strain hxt1, stronger effect = lower value 1 | locus YHR129C, strain ARP1, stronger effect = lower value 1.01 | locus YHR142W, strain chs7, stronger effect = lower value 0.95 | locus YHR200W, strain rpn10, stronger effect = lower value 1.01 | locus YIL066C, strain RNR3, stronger effect = lower value 1.03 | locus YIL073C, strain SPO22, stronger effect = lower value 1.02 | locus YIL125W, strain kgd1, stronger effect = lower value 1.01 | locus YIR030C, strain dcg1, stronger effect = lower value 1.02 | locus YJL092W, strain hpr5, stronger effect = lower value 0.981 | locus YJL095W, strain BCK1 (second series), stronger effect = lower value 0.968 | locus YJL095W, strain BCK1, stronger effect = lower value 0.988 and 0.974 | locus YJL115W, strain asf1, stronger effect = lower value 0.978 | locus YJL129C, strain trk1, stronger effect = lower value 0.962 | locus YJL134W, strain LCB3, stronger effect = lower value 1.02 | locus YJL154C, strain vps35, stronger effect = lower value 0.977 | locus YJL164C, strain tpk1, stronger effect = lower value 0.969 | locus YJL166W, strain qcr8, stronger effect = lower value 0.978 | locus YJL168C, strain set2, stronger effect = lower value 1 | locus YJL187C, strain SWE1 (second series), stronger effect = lower value 1.01 | locus YJL187C, strain SWE1, stronger effect = lower value 0.973 | locus YJR043C, strain POL32, stronger effect = lower value 1.02 | locus YJR066W, strain TOR1, stronger effect = lower value 0.968
